“And” between values parts separate entries of the source, which are not always exact repeats. Equal entries are not always repeated. The panel holds about 79,000 compounds, 15% with a hit somewhere; the sample as a whole holds those more often. Unmarked numbers belong to inactive results. The source made the active and inactive calls. No stated cut-off is given here; in the data, active means growth inhibition above about 70%; inactive means the rest.
Legend:
[1] = NCI Yeast Anticancer Drug Screen. Data for the rad50 strain (AID 155);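 further: 0% = growth of vehicle-only cultures of the same strain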; conditions: S. cerevisiae rad50 strain growth inhibition, stronger effect = higher value; at 50.0 µM unless noted
Procedure, shortened: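 Readout: growth inhibition relative to vehicle-treated cultures. Compound exposure was carried out in a genetically defined yeast strain deficient in DNA damage repair.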

[2] = NCI Yeast Anticancer Drug Screen. Data for the mec2-1 strain (AID 157); conditions: S. cerevisiae mec2-1 strain, stronger effect = higher value; at 50.0 µM unless noted
Procedure, shortened: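 Readout is yeast growth inhibition, normalised to vehicle-treated controls, in the mec2-1 strain exposed to compound.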

[3] = NCI Yeast Anticancer Drug Screen. Data for the sgs1 mgt1 strain (AID 161);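 further: 0% = growth of cultures given vehicle only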; conditions: S. cerevisiae sgs1 mgt1 strain, stronger effect = higher value; at 50.0 µM unless noted
Procedure, shortened: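 Percent growth inhibition was derived by comparing compound-exposed mutant yeast with vehicle-exposed cultures. The strain carries alterations in DNA damage repair.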

[4] = NCI Yeast Anticancer Drug Screen. Data for the cln2 rad14 strain (AID 165);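 further: 0% = growth equal to vehicle treated cultures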; conditions: S. cerevisiae cln2 rad14 strain, stronger effect = higher value; at 50.0 µM unless noted
Procedure, shortened: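 Relative to vehicle controls, growth inhibition of compound-treated cln2 rad14 yeast was recorded.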

[5] = NCI Yeast Anticancer Drug Screen. Data for the bub3 strain (AID 167); conditions: S. cerevisiae bub3 mutant strain, stronger effect = higher value; at 50.0 µM unless noted
Procedure, shortened: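 Readout: yeast growth inhibition, expressed relative to vehicle-only wells. The test organism is a mutant strain from a panel with lesions in DNA repair or checkpoint genes.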

[6] = NCI Yeast Anticancer Drug Screen. Data for the mlh1 rad18 strain (AID 175); conditions: S. cerevisiae mlh1 rad18 strain growth inhibition, stronger effect = higher value; at 50.0 µM unless noted
Procedure, shortened: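 Test agents were incubated with a yeast strain of defined genotype (DNA damage repair defect). Inhibition of growth was derived by comparison with vehicle-exposed cultures.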

Compound	growth inhibition [1]	growth inhibition [2]	growth inhibition [3]	growth inhibition [4]	growth inhibition [5]	growth inhibition [6]
COc1ccc(CCn2c(=O)c3ccccc3n(C)c2=O)cc1	17.9%	-4.2%	13.2%	34.2%	41.6%	0.8%
Cc1ccc(S(=O)(=O)ONNc2nccc3ccccc23)cc1	16.9%	7.05%	1.55%	-16.8%	1.15%	19.4%
NC(=O)OCCOC(N)=O	7.5%	1%	-31.9%	-9.95%	15.8%	2.55%
CN(C)C(C)(CO)CO	17.4%	-6.55%	0.65%	6.45%	9.2%	0.55%
CC(C)OC(=O)CCC(N)C(=O)O (stereo unspecified)	2.95%	0.6%	1.85%	-4.8%	2.55%	0.1%
CCOC(=O)Cc1ccc(N(CCO)CCO)cc1	5.15%	7.4%	22.8%	-0.2%	12.9%	5.55%
COc1cccc(C2SC(N)=Nc3c2c(C)nn3C(=O)c2ccccc2O)c1 (stereo unspecified)	19.7%	9.25%	33.1%	17.6%	38%	24.9%
Cc1ccc(NC(=O)ON(C)C)cc1	-1.65%	11.7%	8.25%	-81.5%	-18.9%	-24.2%
CC(=O)OC1CC2CC1C1OC21 (stereo unspecified)	-2.25%	-15.3%	-22.1%	-1.8%	-11.7%	-6.65%
N#C/C(=C\c1ccccc1)c1ccc(F)cc1	39.4%	42.1%	25.7%	18.4%	32.5%	25.8%
c1ccc(-c2cnoc2-c2ccccc2)cc1	14%	17.6%	7.15%	-19.8%	-18.7%	8.3%
COC(=O)C1(c2ccccc2)N=C(c2ccc(C)cc2)ON1c1ccccc1 (stereo unspecified)	-5.95%	7.05%	-7.85%	12.7%	-1%	10.1%
CC(=O)CCCCC(=O)Nc1ccc(CC(NC(=O)OC(C)(C)C)C(=O)NCC(=O)OCc2ccccc2)cc1 (stereo unspecified)	-38.5%	-4.5%	-1.6%	8.85%	10%	-12.1%
O=C1C=C(c2ccccc2)C(c2ccccc2)/C1=N/O (stereo unspecified)	11.3%	-12.9%	2.55%	13.1%	11.9%	-9.85%
COC(=O)/C=C(/Sc1nc(Cl)c(Cl)nc1N)C(=O)OC (tested in a mixture with another compound)	-15.1%	-6.25%	10.7%	-4.3%	-29.5%	-24.6%
Cc1ccc(C)c(NC(=O)NC(C)(C)C)c1	-0.2%	-22.4%	-2.7%	-55.1%	-5.65%	-4.5%
C(=Nc1ccc(N=Cc2ccco2)cc1)c1ccco1	10.8%	2.3%	0.5%	-8.1%	-8.5%	7.35%
CC(C)OC(=O)Oc1cccc(OC(=O)OC(C)C)c1	3.15%	-28.8%	2.15%	6.95%	8.5%	9.3%
O=C1c2ccccc2C(=O)c2c3c(cc(NCCNCCO)c21)N(CCO)CCN3	29.4%	18.4%	33.8%	10.3%	34.8%	29.1%
COc1ccc(OC)c(N)c1	-4.3%	-8.4%	-7.55%	16.4%	3.6%	-22.9%
CCOC(=O)c1sc(C(=O)O)cc1-c1cccs1	3.9%	9.65%	11.5%	-5.6%	-10.6%	15%

Compound	growth inhibition [1]	growth inhibition [2]	growth inhibition [3]	growth inhibition [4]	growth inhibition [5]	growth inhibition [6]
O=C(O)C1CC(=O)N(Cc2ccccc2)C1 (stereo unspecified)	32.8%	33.3%	34.6%	6.45%	26.7%	34%
O=C1C=CC(=Nc2ccc3c(c2)-c2ccccc2C3)O1	3.2%	21%	5.05%	-9.9%	1.35%	12.1%
O=C1C(=O)c2ccccc2C(O)=C1C1CCCCC1	44.4%	2.15%	24.3%	5.55%	18.1%	26.9%
CCCCCCCCCCCCCOc1ccc(S(=O)(=O)/N=C(\N)NC(N)=NCCCCCCCCCCCC)cc1	2.9%	12.4%	-2.8%	-1.55%	-4.95%	8.05%
Cc1ccc(OC(=O)Oc2ccc(C)cc2)cc1	18.8%	1.9%	4.35%	-6.9%	7.05%	18%
COC(=O)c1ccccc1NS(=O)(=O)c1ccc(Cl)cc1	42.2%	66.1%	75.7% (active)	47.8%	93% (active)	82.2% (active)
COc1ccc(C)cc1NC(=O)OCCCl	3.1%	2.35%	2.65%	5.95%	11.1%	-5.3%
O=C(O)c1cscc1Cc1cccs1	0.05%	-13.7%	-43.6%	-30.6%	-76%	13.7%
CSc1ccc(Nc2cc(=O)[nH]c(=O)[nH]2)cc1	14.6%	8.75%	18.1%	2.3%	3.7%	-10.9%
CCOC(=O)/C=C/CCC(C)(C)COC(C)=O	-10.1%	-1.4%	-36.9%	-49.8%	0.05%	-31.9%
CC1CCC2(OC1)OC1CC3C4CCC5CC(O)CCC5(C)C4C(O)CC3(C)C1C2C (stereo unspecified)	42.5%	5.65%	43%	36.8%	52.1%	24.1%
Cc1cccc(/C=N/NC(=S)NC(C)(C)C)n1	-17.4%	-32.4%	-4.45%	0.1%	15.8%	-27.1%
COc1ccc(OC)c(NC(=O)CCCC(=O)C(C#N)c2ccc(CC#N)cc2)c1 (stereo unspecified)	-15.8%	-17.6%	-34.5%	-40.8%	3.1%	-25.6%
Nc1cc(Nc2ccccc2)nc(=O)[nH]1	-3.1%	-0.55%	-4.85%	-75.2%	-7.1%	5.2%
CC(C)(C)N=NNc1cn(C2OC(CO)C(O)C2O)c(=O)[nH]c1=O (stereo unspecified)	-16.3%	-17.6%	-16.9%	9.5%	-6.2%	-15.7%
COC(=O)c1cccc(C(=O)OC)c1	-33.1% and 14.2%	-3.45% and -1.6%	-14.4% and 18.8%	5.2% and -1.7%	-1.9% and 19.4%	3.75% and 15.4%
O=S(=O)(Nc1nccs1)c1ccc(NCc2c3ccccc3nc3cc(Cl)ccc23)cc1	13.3%	3.15%	9.75%	-6.65%	-0.2%	25.8%
CCCCCCSC(=O)NC(C)=O	-10.3%	-0.95%	1.4%	-86%	-18.9%	0%
Cc1cc(Cl)ccc1N=C1NC(=O)C(CC(=O)Nc2ccc([N+](=O)[O-])cc2[N+](=O)[O-])S1 (stereo unspecified)	25.1%	-4%	12.1%	-58.9%	13%	33.1%
CCN(CC)CCNC(=O)c1ccc(I)cc1	-43.4%	-14.8%	-0.9%	-25.6%	-4.35%	-30.9%
